Our source for the Potency and outcome values is PubChem BioAssay (Tox21).

Results filed as inconclusive are left out. Active and inactive are the calls of the source. Unless noted, calls follow the shape of the full dose curve.

In assay [1] the target is Thyrotropin receptor (Homo sapiens) (UniProt P16473). Description: qHTS assay to identify small molecule agonists of the thyroid stimulating hormone receptor (TSHR) signaling pathway (AID 1224843). Also: nearly all actives have a fitted effect of over 45% in size. Also: potency is read from the fitted curve at half-maximal effect. The gist of the method: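 HEK293/TSHR, 800 cells/well; cpd 30 min RT; add cAMP-d2 + anti-cAMP-cryptate, 1 h RT; fluorescence read on plate reader. 15-pt titration, n=3.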
(In general: In qHTS, concentration-response curves come from the screen itself.)

Assay [2] is described as follows: qHTS assay to identify small molecule agonists of the hypoxia (HIF-1) signaling pathway - cell viability counter screen (AID 1224844). Also: nearly all actives have a fitted effect of over 50% in size. The gist of the method: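 In this counter screen, HRE-bla ME-180 cell viability after 17 hrs of compound exposure at 37C was read by CellTiter-Glo luminescence, multiplexed with the beta-lactamase reporter measurement.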
A short description of assay [3]: qHTS assay to identify small molecule agonists of H2AX (AID 1224845; active = well fitted activation curve with a large enough effect in the signal ratio in the repeat runs, not every such curve was filed as active; the % refers to the signal ratio). The gist of the method:
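Wild-type CHO-K1 cells, plated overnight, exposed 3hr at 37C to 15 concentrations (0.76% DMSO final). Lysed, then HTRF anti-pH2AX (S139) cryptate and anti-H2AX-d2 antibodies, 24 hr room temperature; 665/620 nm emission read.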

Assay [4] in a line: qHTS assay to identify small molecule agonists of the hypoxia (HIF-1) signaling pathway (AID 1224846; active = well fitted activation curve with a large enough effect in the signal ratio in the repeat runs, not every such curve was filed as active; the % refers to the signal ratio). The gist of the method:
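ME-180 HRE-bla reporter cells; compounds in DMSO, 17 h at 37C; read-out beta-lactamase via CCF4-AM FRET.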

Assay [5] is described as follows: qHTS assay to identify small molecule agonists of H2AX - cell viability counter screen (AID 1224847). Also: top concentration of the series differs between compounds; nearly all actives have a fitted effect of over 30% in size. The gist of the method:
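Wild-type CHO-K1 cells (10% FBS medium) were plated overnight at 37C, exposed to compounds at 15 concentrations for 3 hr at 37C (0.76% DMSO final), and viability was read as CellTiter-Glo luminescence after 30 min at room temperature.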

The nature of assay [6]: qHTS RealTime-Glo MT Cell Viability Assay in HepG2 cells - 24 hour (AID 1224867; active = well fitted cell-killing curve with a large enough effect in the repeat runs; also: nearly all actives have a fitted effect of over 50% in size). The gist of the method: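 Compound treatment began 5 h after plating HepG2 cells (600/well) with NanoLuc luciferase and prosubstrate. Plates stayed at 37 C for 40 h; luminescence was captured at six time points, 0 h through 40 h.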

Thyrotropin receptor (Homo sapiens), sequence (P16473 whole entry, looked up): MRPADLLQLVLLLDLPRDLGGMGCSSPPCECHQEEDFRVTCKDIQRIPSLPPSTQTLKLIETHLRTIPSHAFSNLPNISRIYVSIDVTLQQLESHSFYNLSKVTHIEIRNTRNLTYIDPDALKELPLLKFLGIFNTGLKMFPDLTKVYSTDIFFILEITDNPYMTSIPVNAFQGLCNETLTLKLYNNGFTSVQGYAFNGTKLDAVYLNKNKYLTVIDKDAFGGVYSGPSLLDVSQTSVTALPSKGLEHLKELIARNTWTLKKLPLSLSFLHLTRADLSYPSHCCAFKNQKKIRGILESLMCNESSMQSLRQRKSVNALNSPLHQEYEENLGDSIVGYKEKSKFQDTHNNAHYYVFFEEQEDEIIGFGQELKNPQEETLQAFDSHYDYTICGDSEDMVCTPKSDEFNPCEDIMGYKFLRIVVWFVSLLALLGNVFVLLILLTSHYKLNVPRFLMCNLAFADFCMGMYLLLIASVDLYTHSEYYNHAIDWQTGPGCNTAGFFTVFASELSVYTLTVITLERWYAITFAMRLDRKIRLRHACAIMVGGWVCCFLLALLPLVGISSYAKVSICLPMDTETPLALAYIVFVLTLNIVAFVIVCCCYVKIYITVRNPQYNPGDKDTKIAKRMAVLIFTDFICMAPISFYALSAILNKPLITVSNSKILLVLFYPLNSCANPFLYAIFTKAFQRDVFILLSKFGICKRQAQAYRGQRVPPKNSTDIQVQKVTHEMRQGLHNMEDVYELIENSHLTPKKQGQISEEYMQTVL

For `CCCC(=O)OC`, the Potency entry in assay [1] is “inactive”. Moreover, the compound was classed as inactive in assay [2], in assay [3] and in assay [4].

With `CCCCC(CC)CCC(CC(C)C)OS(=O)(=O)O` (centres undefined), the Potency entry in assay [1] is “inactive”. Moreover, the outcome in assay [2], in assay [3], in assay [4] and in assay [5] was inactive.

In the case of `CC(=O)Nc1ccc(S(=O)(=O)Nc2cc(C)on2)cc1`, in assay [1], the Potency entry was “inactive”. Besides, the compound was classed as inactive in assay [2], in assay [3], in assay [4] and in assay [5].

For the compound `CCc1ncc(C)[nH]1`, the Potency result in assay [1] was “inactive”. Moreover, the compound was called inactive in assay [2], in assay [3], in assay [4], in assay [5] and in assay [6].

As to `COC(=O)c1ccc(NC(C)=O)cc1OC`, in assay [1], the Potency result is “inactive”. Also, the outcome in assay [2], in assay [3], in assay [4] and in assay [5] was inactive.

For `COc1ccccc1N1CCN(CC(O)COc2cc(OC)c(OC)c(OC)c2)CC1` (centres undefined), in assay [1], the Potency entry was “inactive”. Besides, the result in assay [2], in assay [3], in assay [4], in assay [5] and in assay [6] was inactive.

`O=c1c(O)c(O)c1=O`: the Potency in assay [1] is 27.3 µM (active). Besides, the result in assay [2], in assay [3], in assay [4], in assay [5] and in assay [6] was inactive.

Regarding `NCC1CCC(C(=O)Oc2ccc(CCC(=O)O)cc2)CC1` (centres undefined), the Potency entry in assay [1] was “inactive”. The compound was called inactive in assay [2], in assay [3], in assay [4], in assay [5] and in assay [6].

For the compound `Cc1cc(=O)oc2cc(O[C@@H]3SC[C@@H](O)[C@H](O)[C@H]3O)ccc12`, in assay [1], the Potency result is “inactive”. Besides, the result in assay [2], in assay [3], in assay [4], in assay [5] and in assay [6] was inactive.

For `CSC(=O)c1cccc2nnsc12`, in assay [1], the Potency entry was “inactive”. For the same compound, the compound was called inactive in assay [2], in assay [3], in assay [4], in assay [5] and in assay [6].

On to `CC(C)CC(O)Cc1ccccc1` (centres undefined), for which, in assay [1], the Potency result was “inactive”. For the same compound, the compound was classed as inactive in assay [2], in assay [3], in assay [4], in assay [5] and in assay [6].

Regarding `CCOC(=O)[C@H](CCc1ccccc1)N[C@H]1CS[C@H](c2cccs2)CN(CC(=O)O)C1=O`, the Potency result in assay [1] is “inactive”. For the same compound, the result in assay [2], in assay [3], in assay [4], in assay [5] and in assay [6] was inactive.

Turning to `CCCCc1ccc(Cl)cc1`, the Potency result in assay [1] was “inactive”. Moreover, the result in assay [2], in assay [3], in assay [4], in assay [5] and in assay [6] was inactive.

`c1coc(Cn2cccc2)c1`: the Potency result in assay [1] was “inactive”. Besides, the compound was classed as inactive in assay [2], in assay [3], in assay [4], in assay [5] and in assay [6].
